Measurements reported in PubChem BioAssay AID701 (PCMD, 2007).
In all, about 33,000 compounds went through this assay and about 70 (0.2%) were called active. Cut-off read from the data, not from the text of the source: active = inhibition above about 30%; inactive = the rest. A selection follows.

Target: Coagulation factor XII (Homo sapiens) (UniProt P00748)
Assay: human FXIIa protease inhibitors, primary screen, biochemical, single well (AID 701);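 note: 0% = enzyme with vehicle only and 100% = no enzyme blank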
Conditions: purified human FXIIa, AMC substrate fluorescence, 2 h; at 10 µM; stronger effect = higher value

Sequence of Coagulation factor XII (Homo sapiens) (P00748 20-372 limits assumed): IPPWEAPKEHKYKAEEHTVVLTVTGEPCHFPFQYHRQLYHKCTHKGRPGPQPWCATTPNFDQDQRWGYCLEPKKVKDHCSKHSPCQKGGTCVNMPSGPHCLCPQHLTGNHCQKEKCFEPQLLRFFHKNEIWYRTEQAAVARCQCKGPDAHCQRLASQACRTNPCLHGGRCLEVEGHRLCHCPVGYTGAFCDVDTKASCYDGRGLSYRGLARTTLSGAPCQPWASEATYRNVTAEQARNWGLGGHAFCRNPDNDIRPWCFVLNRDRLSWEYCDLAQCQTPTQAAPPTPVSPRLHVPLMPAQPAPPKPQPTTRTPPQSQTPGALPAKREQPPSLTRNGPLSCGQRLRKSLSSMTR
Sequence of Coagulation factor XII (Homo sapiens) (P00748 373-615 limits assumed): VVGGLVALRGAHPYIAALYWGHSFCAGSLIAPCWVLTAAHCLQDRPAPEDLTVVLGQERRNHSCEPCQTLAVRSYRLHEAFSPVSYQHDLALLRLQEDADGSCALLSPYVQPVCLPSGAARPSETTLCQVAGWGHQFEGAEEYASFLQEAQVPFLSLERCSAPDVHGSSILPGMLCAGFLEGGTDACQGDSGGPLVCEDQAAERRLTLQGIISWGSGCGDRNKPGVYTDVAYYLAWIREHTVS

inhibition, inactive:
COc1cc2c(cc1OC)C(C(=O)NCc1ccco1)C1c3ccccc3CCN1C2=O (configuration not stated) 7.77%
COCCN(C(=O)c1ccco1)c1nnc(-c2ccc(OC)cc2)s1 7.18%
CCCCN1C(=O)CC(N2CCOCC2)C1=O (configuration not stated) 4.3%
Cc1cccc(NC(=O)Cn2cc(C(=O)c3ccco3)c3ccccc32)c1 -10.1%
Cc1ccc(N(CC(=O)Nc2cc(C)cc(C)c2)S(=O)(=O)c2cccc3nonc23)cc1 17.2%
COc1ccc(-c2cc3nc(C)c(CCC(=O)NC(C)CCc4ccco4)c(C)n3n2)c(OC)c1 (configuration not stated) -1.94%
CC1=C(C(N)=O)C(c2sccc2C)n2nnnc2N1 (configuration not stated) 3.63%
CCOC(=O)c1nnn(-c2nonc2-n2cccc2)c1CN1CCC(C(=O)OCC)CC1 0.91%
O=C(CC1(O)C(=O)N(CN2CCOCC2)c2ccccc21)c1ccccc1 (configuration not stated) -13.4%
CCOCCCNC(=O)C(NC(=O)c1ccc(=O)[nH]c1)c1ccc(C)cc1 (configuration not stated) -13.5%
CC(O)CN(Cc1ccc(Cl)cc1)CC(C)O (configuration not stated) 4.36%
COc1ccc(N(CC(=O)NC2CCCCC2)S(=O)(=O)c2c(C)[nH]c(=O)[nH]c2=O)cc1 6%
CC(=O)N1CCCc2cc(S(=O)(=O)CCC(=O)N3CCN(c4ccccc4)CC3)ccc21 -16.3%
O=C1CSC(c2cccc(F)c2)N1c1ccc(O)cc1 (configuration not stated) 20.5%
CC(=O)c1c(C)[nH]c(C(=O)NCc2ccc(C)cc2)c1C 5.44%
Cn1c(=O)n(CCc2ccccc2)c(=O)c2c1nc1n2CCCN1c1ccccc1 -0.18%
O=C1CSC(c2ccc(Cl)cc2)N1 (configuration not stated) -6.79%
OC(COc1cccc(OCC(O)CN2CCCC2)c1)CN1CCCC1 (configuration not stated) 1.91%
COc1cccc(NC(=O)Cc2ccc(C)cc2)c1 3.98%
COc1cc(CC(=O)NCc2cccs2)cc(OC)c1OC 12%
Brc1ccc(Nc2c3c(nc4ncnn24)CCC3)cc1 -0.85%
CCN1CCN(C(c2cccnc2)c2cc(Cl)c3cccnc3c2O)CC1 (configuration not stated) 11.8%
O=S(=O)(NCCNS(=O)(=O)c1ccccc1)c1ccccc1 15.1%
CCC(=O)NC(Nc1cc(C)ccn1)(C(F)(F)F)C(F)(F)F 5.79%
CCCNC(=O)c1ccccc1NC(=O)CSCc1ccc(OC)cc1 0.92%
CCCNC(=O)CN(Cc1ccccc1F)S(=O)(=O)c1ccc(C)cc1 16.6%
CC(=O)Nc1ccc(S(=O)(=O)N2CCSCC2)cc1 3.77%
Cc1cc(SCC(=O)c2ccccc2)nc(SCC(=O)c2ccccc2)n1 -15.6%
Cc1ccc(CCN2CC(C(=O)O)CC2=O)cc1 (configuration not stated) 9.91%
O=C(NCCc1ccccc1)c1ccc(OCCOc2ccccc2)cc1 5.87%
CCOC(=O)c1[nH]cnc1C(=O)NC1CCCCC1 1.72%
COCCn1c(SCc2nc3cc(OC)c(OC)cc3c(=O)[nH]2)nnc1-c1ccncc1 3.73%
Cn1nnnc1SCC(=O)Nc1ccccc1C(=O)NC1CC1 -1.23%
O=S(=O)(N1CCCCC1)N1CCNCC1 4.16%
Cc1cc(C(=O)OC(C)C(=O)Nc2cccc(S(=O)(=O)N3CCOCC3)c2)c(C)o1 (configuration not stated) 8.04%
CCn1c(SCC(=O)Nc2ccc(OC)c(OC)c2)nnc1-c1c[nH]c2ccccc12 5.25%
COc1cc(OC)cc(-c2cc3nc(C4CCN(C(=O)OC(C)(C)C)CC4)cc(=O)n3[nH]2)c1 -5.3%
COc1ccc(C2=NOC3(CC(=O)N(c4ccc(Cl)cc4)C3=O)C2)c(OC)c1 (configuration not stated) -13.9%
Cc1cccc(-n2ncc3c(N4CCc5ccccc54)ncnc32)c1 4.16%
Cn1ccs/c1=N\S(=O)(=O)c1ccc(C(C)(C)C)cc1 6.13%
CC(CN1CCOCC1)c1ccccc1 (configuration not stated) 7.84%
CCn1c(=O)c(=O)n(CC)c2cc(S(=O)(=O)N3CCc4ccccc43)ccc21 8.33%
COc1ccc(OCCCON2C(=O)c3ccccc3C2=O)cc1 3.44%
Cc1ccc(OCC(=O)N/N=C\c2ccco2)c(C)c1 5.38%
CCOCCOC(=O)C1=C(C)N(C)C(=O)NC1c1ccccc1F (configuration not stated) 2.69%
O=C(NCc1ccccc1)C1CCCN(S(=O)(=O)c2cccs2)C1 (configuration not stated) 3.39%
O=C(Nc1cc(-c2nn(CC(=O)N3CCCCC3)c(=O)c3ccccc23)ccc1N1CCOCC1)c1ccc(Cl)cc1 -11%
CC1CCCCC1NC(=O)C1CCCN1S(=O)(=O)c1cccc2nsnc12 (configuration not stated) 10.7%
CC1CC(C)CN(C(=O)CSc2nnc(CSc3ncccn3)n2C)C1 (configuration not stated) 1.36%
CCn1c(C)nc2cc(C(=O)NNS(=O)(=O)c3ccc(C)cc3C)ccc21 5.64%
COc1ccc(-n2c(C)csc2=S)cc1 1.97%
CCCCCN1CC(O)=C(c2ccccc2)C1=N -12.2%
O=C(Nc1cc2ccccc2oc1=O)C1CCCCC1 6%
Cc1nnc(SCC(=O)N2CCc3ccccc3C2)s1 -10.1%
Cc1ccc(CNC(=O)CCNS(=O)(=O)c2cccc3nonc23)cc1 7.33%
Cc1ccc(-n2c(CNc3ccc(F)cc3)nnc2SCC(=O)N2CCOCC2)cc1 0.69%
CCOC(=O)c1c(NC(C)=O)sc2c(O)c(Br)ccc12 5.45%
CCOC(=O)CN(Cc1ccc(OC)c(OC)c1)S(=O)(=O)c1ccc(OC)cc1 8.43%
CS(=O)(=O)N(CC(=O)N1CCN(Cc2ccccc2)CC1)c1ccc2c(c1)OCCO2 21.1%
COc1ccc(C2C(C#N)=C(/N=C/N3CCOCC3)OC3=C2C(=O)CC(C)(C)C3)cc1OC (configuration not stated) 8.48%
COC(=O)CSc1snnc1-c1ccc(Cl)c(Cl)c1 5.67%
Cc1nnc(OCC(=O)NCCC2=CCCCC2)c2ccccc12 11.9%
COC(=O)C(C)n1cnc2c(nnn2-c2cccc(Cl)c2)c1=O (configuration not stated) 4.25%
C=CCNC(=O)C12CC3CC(C1)CC(C(=O)NCC=C)(C3)C2 5.41%
O=C(CNS(=O)(=O)c1ccc(Br)s1)N1CCN(C(=O)c2ccco2)CC1 5.22%
O=c1onc(-c2cccs2)n1Cc1ccccc1 2.91%
CC(=O)C1=C(C)NC(=O)NC1c1cc(Br)ccc1OCC#N (configuration not stated) 6%
CC/C(O)=N\S(=O)(=O)c1ccc(N=NN(C)C)cc1 12.3%
O=C(c1cccc(N2CCCC2=O)c1)N1CCOCC1 8.03%
O=C(NCCCN1CCCCC1)c1ccc2c(c1)NC(=O)C(N1CCOCC1)S2 (configuration not stated) 2.66%
COc1ccccc1CNS(=O)(=O)c1ccc(C)cc1 -2.17%
Nn1c(SCC(=O)NC2CCCC2)nnc1-c1ccccc1F 2.89%
CC(=O)c1cccc(NC(=O)N2CCCC2C(=O)NCCc2ccccc2)c1 (configuration not stated) 6.02%
CC(=O)c1cccc(NC(=O)C2CCCN2S(=O)(=O)c2cccc3nsnc23)c1 (configuration not stated) -30.9%
COc1ccc(C(=O)NNC(=O)c2cnccn2)cc1[N+](=O)[O-] 6.61%
CSc1ccccc1NC(=O)c1cc(C2CC2)on1 5.73%
Cc1cc(C(=O)Nc2c(C)nn(Cc3ccccc3)c2C)on1 3.84%
Cc1nnc(NCCO)c2ccccc12 -0.65%
O=C(NC1CCCCC1)c1ccc(CNc2c(N3CCOCC3)c(=O)c2=O)cc1 9.25%
CCS(=O)(=O)c1ccc2oc(SCC(=O)N3c4ccccc4CC3C)nc2c1 (configuration not stated) 11.8%
CC(NC(=O)C1CCC(CNc2c(N3CCOCC3)c(=O)c2=O)CC1)c1ccccc1 (configuration not stated) 4.59%
Cc1ccc(OC(=O)c2ccccc2C(=O)OCC(F)(F)C(F)F)cc1 5.93%
Cc1ccc(CS(=O)(=O)CCC(=O)NC2CC2)cc1 3.34%
O=C(OCC(=O)N1CCN(C(=O)c2ccco2)CC1)c1ccccc1Cc1ccccc1 3.88%
CC(C)CCNC(=O)CC1C(=O)N(Cc2ccccc2)C(C)c2nc3ccccc3n21 (configuration not stated) 5.26%
CCCCCOC(=O)c1ccc(N2C(=O)C3C4C=CC(C4)C3C2=O)cc1 (configuration not stated) -10.2%
O=C(N1CCOCC1)N(Cc1ccccc1)c1ccccn1 1.36%
COC(=O)c1cc(OC)ccc1-c1ccc(OC)cc1 4.36%
COCCCNC(=O)CN1CCN(Cc2ccccc2Cl)C1=O 13.3%
COCCNC(=O)COc1ccc(C)c(C)c1 5.6%
COC(=O)C1C(=O)NCC1c1ccc(C)cc1 (configuration not stated) 4.77%
COc1ccc(C(=O)Nc2ccc(CN3CCOCC3)cc2)cc1 -0.34%
COC(=O)c1ccccc1Sc1c(/C=N/OCc2ccc(Cl)cc2)c(C(F)(F)F)nn1C 5.69%
CCSc1nc(-c2ccc(OC)cc2)cc(-c2ccc(OC)cc2)c1C#N 12.5%
COC(=O)[C@@H](NC(=O)Nc1cc(Cl)ccc1C)C(C)C -0.53%
O=C(OCC#CCSc1nnc(-c2ccncc2)o1)c1sc2ccccc2c1Cl -11.2%
O=C(Cc1c(O)c2ccccc2[nH]c1=O)NCc1ccccc1 -1.57%
